Compound activity: PubChem BioAssay, National Center for Advancing Translational Sciences (NCATS)
Most compounds without a hit are left out; they make up all but 19% or so of the library.
IL-1B inflam inh = inhibitors of inflammasome signaling (IL-1 beta secretion); AID 743279; 360,000 tested, 4.7% active; activity change, % at 57.5 µM; THP-1 LPS/ATP IL-1B secretion, AlphaLISA, 16 h; stronger effect = lower value; in the data active means activity change below about -50%; inconclusive means mostly about -30% to -49%; further: on the % scale 0 is the no-effect control and ±100 the full control effect
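Secreted IL-1B measured by AlphaLISA bead assay after 16 h compound exposure of THP-1 cells; compounds (final up to 57.5 uM) added 1 h before LPS (250 ng/mL) and ATP (1.25 mM) stimulation; lower signal means less secretion.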
DT40 TDP1 no CPT = qHTS for Inhibitors of human tyrosyl-DNA phosphodiesterase 1 (TDP1): qHTS in cells in absence of CPT. Potency, µM (titrated, usually from 46.2 µM), without a hit: at the highest dose activity change, negative = growth inhibition, actives largely listed as inhibitors. DT40 Tdp1-/- hTDP1 cells, no CPT, ATP luminescence, 48 h. 420,000 tested, 15% active; further: potency means the concentration at half of the fitted maximal effect; on the % scale 0 is the no-effect control and ±100 the full control effect; nearly all actives have a fitted effect of over 55% in size
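Chicken DT40 Tdp1-/- cells complemented with human TDP1, screened without camptothecin (DMSO vehicle only), 400 cells/well. Compounds pin-transferred, cells incubated at 37 °C for at least 48 hr. Growth read as ATP-dependent luminescence (CellTiter-Glo, 30 min at RT).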
DT40 TDP1 CPT = growth inhibition of DT40 Tdp1-/-;hTDP1 cells with camptothecin (screen for TDP1 inhibitors) | chicken DT40 Tdp1-/-;hTDP1 cells + 20 nM CPT, ATP luminescence, 48 h | Potency, µM (highest dose often 46.2 µM), for the others: at the top dose activity change, negative = growth inhibition, hits mostly inhibitors | 420,000 tested, 12% active | AID 686979; further: potency means the concentration at half of the fitted maximal effect; on the % scale 0 is the no-effect control and ±100 the full control effect; nearly all actives have a fitted effect of over 55% in size
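Cell growth measured by CellTiter-Glo luminescence after a minimum 48 h, 37 C compound exposure with 20 nM CPT in Tdp1-knockout DT40 cells stably expressing hTDP1, seeded 400/well; qHTS titration format.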
MCF10A rerep = DNA re-replication induction in MCF 10a cells | 350,000 tested, 2.9% active | MCF 10A DNA re-replication, Hoechst nuclear intensity, 48 h | AID 624296 | Potency, µM (highest dose often 46.1 µM), inactives show top-dose activity, positive = re-replication, most hits filed as activators; further: potency means the concentration at half of the fitted maximal effect; % of control where 0% means no effect; nearly all actives have a fitted effect of over 50% in size
BCR signal inh = blocks chronic active B-cell receptor signaling. ABC-DLBCL IkBa-CBG/CBR reporter, luminescence ratio, 4 h. Potency, µM (highest dose often 46.1 µM), for the others: top-dose activity change, negative = inhibition, hits mostly inhibitors. 340,000 tested, 0.05% active; active means well fitted inhibition curve with a large enough effect in the signal ratio, with a control signal flat, not every such curve was filed as active; inconclusive means small, poorly fitted or top-dose-only effect, or effect the other way, or a change in a side signal; the % refers to the signal ratio;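 further: potency means the concentration at half of the fitted maximal effect; plate controls were basal doxycycline-induced cells for no effect and cells given 10 µM MG132 for full effect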
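Concentration-response series (up to 46 uM) were applied to TMD8 dual-reporter cells for 4 h at 37C with doxycycline. Green/red ratio, after filter-overlap correction, defined %Activity; red signal alone was normalised to basal cells and zero luminescence.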
SW480 rereplic = inducers of DNA re-replication in SW480 colon cancer cells; Potency, µM (top dose mostly 46.1 µM), inactives show at the top dose re-replication activation, actives largely listed as activators; 340,000 tested, 1.8% active; SW480 DNA re-replication, Hoechst DNA content imaging, 48 h; further: potency means the concentration at half of the fitted maximal effect; % of control where 0% means no effect; nearly all actives have a fitted effect of over 55% in size
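250 cells/well; 23 nL cpd via pin tool; 48 hr, 37 C, 5% CO2; Hoechst 40 min; imager read of total nuclear intensity, ex 405/em 500-530 nm.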
Starred values were filed as active, the others as inactive; u = inconclusive; x = not tested or not shown; ! = a repeat was not active; [ ] = remark or other dose. Unless noted, the call rests on the fitted dose curve; in most records, active means well fitted curve in the direction sought with a large enough effect; inconclusive means small, poorly fitted or top-dose-only effect, or another doubt; inactive means no such curve, though single readings can be large; an effect the other way counts as inactive or inconclusive.

SMILES	IL-1B inflam inh	DT40 TDP1 no CPT	DT40 TDP1 CPT	MCF10A rerep	BCR signal inh	SW480 rereplic
CCOC(=O)c1cccc(NC(=O)c2cc3ccccc3o2)c1	-7.4	u	8.2µM*	1.1%	u	6.3%
COc1ccc(C(=O)Nc2cccc(-c3ccc(N4CCOCC4)nn3)c2)cc1OC	-13.9	9.2µM*	18.4µM*	10.7%	u	-2.8%
CCC(C)c1ccc(Nc2ncccc2C#N)cc1 (configuration not stated)	0.0	0.3%	5.6%	-3.3%	3.1%	1.3%
COc1ccc2c(c1)OC(C)CN(CCC(=O)NCC1OCCc3ccccc31)C2 (configuration not stated)	x	-9.0%	12.3%[9.04 µM]	x	x	x
Cc1ccc(CNC(=O)COC(=O)c2cc3c(s2)CCC(C)C3)cc1 (configuration not stated)	5.9	u	20.6µM*	u	15.9%	x
c1ccc(-c2ccccc2OCCOCCN2CCCCC2)cc1	u	u	23.1µM*	u	u	-0.7%
COc1ccc(NC(=O)c2cc3c(=O)n4ccccc4nc3n2C)c(OC)c1	-27.2	-21.1%	-15.6%	u	-0.4%	u
O=Cc1ccc(N2CCCC2)c(F)c1	-3.3	-17.9%	-15.3%	u	u	-3.3%
COCc1cc(C)nc(OCC(=O)N/N=C/c2ccc(C)cc2)c1C#N	0.0	9.2µM*	11.6µM*	u	7.0%	13.0%
CCc1ccc2c(CN(C)Cc3ccc(OC(F)F)c(OC)c3)cc(=O)oc2c1	-14.5	u	18.4µM*	u	0.5%	0.9%
CN(C)c1ccc(C(CNS(=O)(=O)c2ccc(F)cc2)c2c[nH]c3ccccc23)cc1 (configuration not stated)	-63.6*	14.6µM*	u	20.6µM*	u	12.3%
CCc1ccccc1N1C(=O)CC(Sc2nccc(C)n2)C1=O (configuration not stated)	0.3	u	u	-1.8%	-19.7%	1.3%
O=C(COc1ccc2c(-c3ccccc3)cc(=O)oc2c1)Nc1ccc(CCO)cc1	0.6	7.31µM*	8.2µM*	1.7%	-16.1%	-19.6%
CCOc1ccc(C2C(C(N)=O)=C(C)Nc3nc(-c4ccc(OC)cc4)nn32)cc1 (configuration not stated)	x	-6.8%	-1.8%	x	x	x
O=C(Nc1ccc(F)c(Cl)c1)c1csc([C@@H]2C[C@H](O)[C@@H](CO)O2)n1	14.4	-26.0%	u	x	x	x
Cn1c(=O)[nH]c(=O)c2c1nc(N1CCNCC1)n2Cc1ccccc1Cl	5.4	-23.3%	-3.7%	2.91µM*	1.1%	-37.9%
COc1ccccc1-c1cn[nH]c1-c1ccc(OCc2ccccc2F)cc1O	-101.0*	14.6µM*	18.4µM*	7.31µM*	16.2%	u
CCOC(=O)C1=C(C)NC(C)=C(C(=O)OC)C1c1cccc([N+](=O)[O-])c1 (configuration not stated)	-1.0	15µM*!	11.9µM*!	15.9%	u	10.6%
CCCCCCC[C@@H](C/C=C/CCC(=O)O)OC	45.3	-13.3%	-13.4%	12.2%	-1.4%	4.7%
Cc1nn(Cc2ccc(Cl)cc2)c(C)c1NC(=O)CCCn1nc([N+](=O)[O-])c(Cl)c1C	u	u	14.6µM*	8.8%	u	-0.8%
Cc1ccc(NC(=O)N(Cc2cn(C)c3ccccc23)C2CCCCC2)cc1C	x	5.17µM*	5.8µM*	x	x	x
O=C(NCCc1cn[nH]c1)C1CCC(=O)N(CCc2cccc(F)c2)C1 (configuration not stated)	10.1	u	u	u	-1.0%	12.7%
COc1ccc(C2CC(=O)c3cc(-c4nc(-c5cccc([N+](=O)[O-])c5)cs4)c(=O)n(-c4cccc(C)c4)c3C2)cc1 (configuration not stated)	x	-3.8%	-0.5%	x	x	x
CCOc1ccc(S(=O)(=O)N2CCCCC2)cc1NS(=O)(=O)c1cccs1	14.7	0.8%	7.2%	9.3%	7.0%	-1.4%
COc1cccc(-c2ccc3c(N)c(C(=O)Nc4cc(F)ccc4F)sc3n2)c1	x	u	u	x	3.9%	x
SMILES	IL-1B inflam inh	DT40 TDP1 no CPT	DT40 TDP1 CPT	MCF10A rerep	BCR signal inh	SW480 rereplic
COc1cccc(C(=O)Nc2cccc(-c3ccc(N4CCOCC4)nn3)c2)c1	0.9	u	-17.5%	0.7%	-6.1%	-7.8%
O=C(Cn1ncc2c1-c1ccccc1OC2)N1CCN(Cc2ccc3c(c2)OCO3)CC1	14.3	u	-29.9%	-5.1%	u	-1.6%
O=C(/C=C/c1cn(CC(O)CN2CCCCCC2)c2ccccc12)c1ccc(Br)cc1 (configuration not stated)	x	13µM*	16.4µM*	x	x	x
CCn1c(N2CCN(CC(=O)c3c(C)n(C)c4ccccc34)CC2)nc2c1c(=O)[nH]c(=O)n2C	-70.7*	u	u	0.8%	u	u
O=C(O)c1ccc(Cl)c(S(=O)(=O)Nc2ccc(S(=O)(=O)N3CCCC3)cc2)c1	18.7	-3.7%	10.0%	-1.3%	-0.6%	1.6%
O=C(COc1cccc(C(F)(F)F)c1)Nc1cccc(S(=O)(=O)NC2=NCCCCC2)c1	-17.1	25.9µM*	23.1µM*	u	x	0.1%
O=C(CNC(=O)c1ccc(Cl)c([N+](=O)[O-])c1)OCN1C(=O)c2ccccc2C1=O	-25.7	5.7%	-2.9%	u	9.3%	27.3%
O=C(NCC[C@@H]1CC[C@@H](NS(=O)(=O)Cc2ccccc2)[C@@H](CO)O1)C1CC1	26.9	6.3%	-7.3%	x	x	x
CCCCC(CC)CNC(=O)CCCCCn1c(=O)[nH]c2ccsc2c1=O (configuration not stated)	x	23.1µM*	u	x	x	x
COCC(=O)N1CCC(Oc2ccc(C(=O)N(C)CCCC3CCCC3)cc2)CC1	13.1	20.6µM*	18.4µM*	14.5%	-0.9%	5.1%
Cc1nc2ccc(NC(=O)c3oc4ccc(F)cc4c3C)cc2s1	8.7	8.6%	-4.7%	-1.2%	0.9%	-7.8%
COCCCNC(=O)c1cccc2c(-c3ccnn3C)coc12	45.9	-19.1%	u	x	x	x
N#Cc1c(NC(=O)CSc2nnnn2C2CCCCC2)sc2c1CCCC2	15.2	16.4µM*	u	26.9%	-1.3%	-1.7%
CC(NS(=O)(=O)c1cc(C(F)(F)F)ccc1Cl)C(=O)N(C)C1CCN(C)CC1 (configuration not stated)	11.3	0.4%	1.4%	3.2%	-1.0%	-6.6%
CCCCCCCCCCCCCCCCCCCCCC(=O)Nc1ccn([C@@H]2O[C@H](CO)[C@@H](O)[C@@H]2O)c(=O)n1	x	3.35µM*	2.66µM*	7.8%	x	u
Nc1ccn([C@@H]2O[C@H](CO)[C@@H](O)[C@H]2O)c(=O)n1	0.9	-0.7%	2.3%	17.0%	x	-3.4%
Cc1ccsc1C(=O)N1CCC1(C)C(=O)NS(=O)(=O)c1ccc(C#N)cc1 (configuration not stated)	-1.3	-14.4%	3.0%	x	x	x
Cc1cccc(NC(=O)c2ccc(C(=O)Nc3cccc(C)c3)nc2)c1	43.1	16.4µM*	2.59µM*	7.31µM*	u	u
